# Measured values from ChEMBL document CHEMBL1961873, “Compounds: GSK PKIS; Assays: Nanosyn kinase panel” (2012).
# Assays:
# [1] = test system: Proto-oncogene tyrosine-protein kinase receptor Ret (Homo sapiens), P07949 [Y791F]; conditions: at 1 µM
# [2] = molecular target: Macrophage-stimulating protein receptor (Homo sapiens) (UniProt Q04912); conditions: at 0.1 µM
# [3] = molecular target: Macrophage-stimulating protein receptor (Homo sapiens) (UniProt Q04912); conditions: at 1 µM
# [4] = molecular target: Proto-oncogene tyrosine-protein kinase ROS (Homo sapiens) (UniProt P08922); conditions: at 0.1 µM
# [5] = molecular target: Proto-oncogene tyrosine-protein kinase ROS (Homo sapiens) (UniProt P08922); conditions: at 1 µM
# [6] = molecular target: Proto-oncogene tyrosine-protein kinase Src (Homo sapiens) (UniProt P12931); conditions: at 0.1 µM
# Chain of Proto-oncogene tyrosine-protein kinase Src (Homo sapiens) (P12931 2-536 limits assumed): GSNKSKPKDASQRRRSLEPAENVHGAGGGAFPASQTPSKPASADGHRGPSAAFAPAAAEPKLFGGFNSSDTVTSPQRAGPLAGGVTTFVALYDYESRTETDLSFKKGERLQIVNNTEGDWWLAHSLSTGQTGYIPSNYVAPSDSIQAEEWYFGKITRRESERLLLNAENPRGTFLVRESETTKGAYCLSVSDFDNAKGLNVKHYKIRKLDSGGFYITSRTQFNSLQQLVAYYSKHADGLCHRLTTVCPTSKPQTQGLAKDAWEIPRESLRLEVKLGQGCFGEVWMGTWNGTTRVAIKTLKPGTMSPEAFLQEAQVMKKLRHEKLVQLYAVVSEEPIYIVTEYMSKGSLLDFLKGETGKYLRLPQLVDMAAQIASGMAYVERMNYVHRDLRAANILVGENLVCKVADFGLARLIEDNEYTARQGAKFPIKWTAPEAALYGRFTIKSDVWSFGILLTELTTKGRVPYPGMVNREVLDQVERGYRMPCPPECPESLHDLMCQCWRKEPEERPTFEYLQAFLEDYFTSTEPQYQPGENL
# [7] = molecular target: Proto-oncogene tyrosine-protein kinase Src (Homo sapiens) (UniProt P12931); conditions: at 1 µM
# [8] = molecular target: Tyrosine-protein kinase Srms (Homo sapiens) (UniProt Q9H3Y6); conditions: at 0.1 µM
# Chain of Tyrosine-protein kinase Srms (Homo sapiens) (Q9H3Y6 whole entry): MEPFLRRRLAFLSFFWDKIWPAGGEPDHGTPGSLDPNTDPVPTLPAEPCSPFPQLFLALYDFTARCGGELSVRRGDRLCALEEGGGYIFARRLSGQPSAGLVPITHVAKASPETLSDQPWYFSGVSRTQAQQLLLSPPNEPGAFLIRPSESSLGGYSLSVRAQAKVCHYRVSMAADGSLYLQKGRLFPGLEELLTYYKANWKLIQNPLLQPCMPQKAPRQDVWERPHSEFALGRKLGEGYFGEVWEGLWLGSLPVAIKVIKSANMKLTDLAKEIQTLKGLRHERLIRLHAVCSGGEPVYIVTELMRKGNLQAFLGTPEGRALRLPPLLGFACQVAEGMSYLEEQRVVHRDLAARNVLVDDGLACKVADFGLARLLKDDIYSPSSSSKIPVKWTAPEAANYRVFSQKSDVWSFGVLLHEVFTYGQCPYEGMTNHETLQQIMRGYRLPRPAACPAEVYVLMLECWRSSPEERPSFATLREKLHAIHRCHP
# [9] = molecular target: Tyrosine-protein kinase Srms (Homo sapiens) (UniProt Q9H3Y6); conditions: at 1 µM
# [10] = molecular target: Tyrosine-protein kinase SYK (Homo sapiens) (UniProt P43405); conditions: at 0.1 µM
# [11] = molecular target: Tyrosine-protein kinase SYK (Homo sapiens) (UniProt P43405); conditions: at 1 µM
# [12] = molecular target: T1, Tyrosine-protein kinase Tec (Homo sapiens) (UniProt P42680); conditions: at 0.1 µM
# T1 sequence (whole entry): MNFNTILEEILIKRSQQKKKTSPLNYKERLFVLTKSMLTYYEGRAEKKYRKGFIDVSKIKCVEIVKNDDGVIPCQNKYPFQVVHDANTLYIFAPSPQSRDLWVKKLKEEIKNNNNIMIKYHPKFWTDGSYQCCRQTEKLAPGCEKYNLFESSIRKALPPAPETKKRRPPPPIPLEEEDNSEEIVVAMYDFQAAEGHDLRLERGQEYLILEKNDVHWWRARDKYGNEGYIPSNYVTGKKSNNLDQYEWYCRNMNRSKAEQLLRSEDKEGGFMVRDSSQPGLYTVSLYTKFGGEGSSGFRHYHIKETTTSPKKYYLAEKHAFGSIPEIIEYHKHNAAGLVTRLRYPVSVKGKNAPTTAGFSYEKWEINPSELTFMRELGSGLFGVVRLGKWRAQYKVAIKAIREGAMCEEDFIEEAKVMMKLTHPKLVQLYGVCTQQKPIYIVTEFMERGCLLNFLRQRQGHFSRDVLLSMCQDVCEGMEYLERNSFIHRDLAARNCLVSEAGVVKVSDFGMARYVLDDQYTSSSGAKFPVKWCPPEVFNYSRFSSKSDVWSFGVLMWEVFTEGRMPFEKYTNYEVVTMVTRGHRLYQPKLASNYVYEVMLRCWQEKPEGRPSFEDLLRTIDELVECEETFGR
# [13] = molecular target: T1, Tyrosine-protein kinase Tec (Homo sapiens); conditions: at 1 µM
# [14] = molecular target: Angiopoietin-1 receptor (Homo sapiens) (UniProt Q02763); conditions: at 0.1 µM
# [15] = molecular target: Angiopoietin-1 receptor (Homo sapiens) (UniProt Q02763); conditions: at 1 µM
# [16] = molecular target: T2, Non-receptor tyrosine-protein kinase TNK1 (Homo sapiens) (UniProt Q13470); conditions: at 0.1 µM
# T2 sequence (whole entry): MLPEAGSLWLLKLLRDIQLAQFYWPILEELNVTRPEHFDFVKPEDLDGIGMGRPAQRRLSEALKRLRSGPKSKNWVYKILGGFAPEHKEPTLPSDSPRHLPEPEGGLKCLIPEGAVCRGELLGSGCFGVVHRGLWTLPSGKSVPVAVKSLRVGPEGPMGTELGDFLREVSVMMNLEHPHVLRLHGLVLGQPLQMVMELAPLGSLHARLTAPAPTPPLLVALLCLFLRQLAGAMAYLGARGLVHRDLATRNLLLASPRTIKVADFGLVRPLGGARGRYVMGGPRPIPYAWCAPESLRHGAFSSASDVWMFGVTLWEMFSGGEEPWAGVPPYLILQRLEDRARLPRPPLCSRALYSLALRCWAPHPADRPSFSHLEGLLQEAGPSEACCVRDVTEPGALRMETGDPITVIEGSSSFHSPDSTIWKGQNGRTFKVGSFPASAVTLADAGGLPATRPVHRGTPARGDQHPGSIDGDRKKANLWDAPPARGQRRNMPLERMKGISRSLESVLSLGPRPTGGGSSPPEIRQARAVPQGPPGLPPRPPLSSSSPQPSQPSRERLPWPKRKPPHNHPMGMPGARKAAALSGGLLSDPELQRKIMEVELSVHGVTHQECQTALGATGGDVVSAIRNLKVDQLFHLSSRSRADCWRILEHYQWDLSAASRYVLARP
# [17] = molecular target: T2, Non-receptor tyrosine-protein kinase TNK1 (Homo sapiens); conditions: at 1 µM
# [18] = molecular target: Activated CDC42 kinase 1 (Homo sapiens) (UniProt Q07912); conditions: at 0.1 µM
# Chain of Activated CDC42 kinase 1 (Homo sapiens) (Q07912 whole entry, looked up): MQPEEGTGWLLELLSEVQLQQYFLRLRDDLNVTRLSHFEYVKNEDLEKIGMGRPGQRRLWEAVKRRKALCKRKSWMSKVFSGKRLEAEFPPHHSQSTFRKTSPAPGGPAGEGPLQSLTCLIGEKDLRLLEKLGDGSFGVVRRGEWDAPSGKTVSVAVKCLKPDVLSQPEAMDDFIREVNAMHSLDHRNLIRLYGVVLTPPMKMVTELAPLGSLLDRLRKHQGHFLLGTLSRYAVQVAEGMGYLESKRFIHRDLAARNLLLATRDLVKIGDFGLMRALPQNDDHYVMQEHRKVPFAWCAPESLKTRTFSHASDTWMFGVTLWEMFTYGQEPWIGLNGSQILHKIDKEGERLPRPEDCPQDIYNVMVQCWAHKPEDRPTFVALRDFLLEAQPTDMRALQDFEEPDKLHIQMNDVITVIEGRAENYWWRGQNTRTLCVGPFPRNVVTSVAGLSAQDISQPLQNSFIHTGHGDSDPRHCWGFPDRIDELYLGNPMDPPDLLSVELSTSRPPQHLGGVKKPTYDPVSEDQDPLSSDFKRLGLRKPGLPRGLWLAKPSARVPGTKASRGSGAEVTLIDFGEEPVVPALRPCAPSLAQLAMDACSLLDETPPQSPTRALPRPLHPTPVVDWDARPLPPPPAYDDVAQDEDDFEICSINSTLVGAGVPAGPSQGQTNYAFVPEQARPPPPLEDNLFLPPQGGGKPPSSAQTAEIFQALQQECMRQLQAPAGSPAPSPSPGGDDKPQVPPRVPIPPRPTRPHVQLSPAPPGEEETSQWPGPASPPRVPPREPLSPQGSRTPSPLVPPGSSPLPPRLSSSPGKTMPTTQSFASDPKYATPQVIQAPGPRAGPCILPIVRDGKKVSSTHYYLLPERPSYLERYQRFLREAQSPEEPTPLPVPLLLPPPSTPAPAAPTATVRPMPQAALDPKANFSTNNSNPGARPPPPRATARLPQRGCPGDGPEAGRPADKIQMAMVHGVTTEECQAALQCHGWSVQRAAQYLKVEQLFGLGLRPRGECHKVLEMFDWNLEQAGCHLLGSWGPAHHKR
# [19] = molecular target: Activated CDC42 kinase 1 (Homo sapiens) (UniProt Q07912); conditions: at 1 µM
# [20] = molecular target: High affinity nerve growth factor receptor (Homo sapiens) (UniProt P04629); conditions: at 0.1 µM;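 also: each value is a mean of replicate percent inhibition readings against TRKA kinase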
# Chain of Macrophage-stimulating protein receptor (Homo sapiens) (Q04912 25-304 limits assumed): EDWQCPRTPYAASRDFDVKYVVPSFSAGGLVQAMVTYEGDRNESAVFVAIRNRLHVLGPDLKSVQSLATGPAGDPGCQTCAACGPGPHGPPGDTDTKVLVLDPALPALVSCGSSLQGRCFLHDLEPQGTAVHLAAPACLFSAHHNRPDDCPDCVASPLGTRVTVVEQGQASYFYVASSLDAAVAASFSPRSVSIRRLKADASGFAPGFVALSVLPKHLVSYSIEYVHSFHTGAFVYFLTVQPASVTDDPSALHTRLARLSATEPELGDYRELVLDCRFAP
# Chain of Macrophage-stimulating protein receptor (Homo sapiens) (Q04912 310-1400 limits assumed): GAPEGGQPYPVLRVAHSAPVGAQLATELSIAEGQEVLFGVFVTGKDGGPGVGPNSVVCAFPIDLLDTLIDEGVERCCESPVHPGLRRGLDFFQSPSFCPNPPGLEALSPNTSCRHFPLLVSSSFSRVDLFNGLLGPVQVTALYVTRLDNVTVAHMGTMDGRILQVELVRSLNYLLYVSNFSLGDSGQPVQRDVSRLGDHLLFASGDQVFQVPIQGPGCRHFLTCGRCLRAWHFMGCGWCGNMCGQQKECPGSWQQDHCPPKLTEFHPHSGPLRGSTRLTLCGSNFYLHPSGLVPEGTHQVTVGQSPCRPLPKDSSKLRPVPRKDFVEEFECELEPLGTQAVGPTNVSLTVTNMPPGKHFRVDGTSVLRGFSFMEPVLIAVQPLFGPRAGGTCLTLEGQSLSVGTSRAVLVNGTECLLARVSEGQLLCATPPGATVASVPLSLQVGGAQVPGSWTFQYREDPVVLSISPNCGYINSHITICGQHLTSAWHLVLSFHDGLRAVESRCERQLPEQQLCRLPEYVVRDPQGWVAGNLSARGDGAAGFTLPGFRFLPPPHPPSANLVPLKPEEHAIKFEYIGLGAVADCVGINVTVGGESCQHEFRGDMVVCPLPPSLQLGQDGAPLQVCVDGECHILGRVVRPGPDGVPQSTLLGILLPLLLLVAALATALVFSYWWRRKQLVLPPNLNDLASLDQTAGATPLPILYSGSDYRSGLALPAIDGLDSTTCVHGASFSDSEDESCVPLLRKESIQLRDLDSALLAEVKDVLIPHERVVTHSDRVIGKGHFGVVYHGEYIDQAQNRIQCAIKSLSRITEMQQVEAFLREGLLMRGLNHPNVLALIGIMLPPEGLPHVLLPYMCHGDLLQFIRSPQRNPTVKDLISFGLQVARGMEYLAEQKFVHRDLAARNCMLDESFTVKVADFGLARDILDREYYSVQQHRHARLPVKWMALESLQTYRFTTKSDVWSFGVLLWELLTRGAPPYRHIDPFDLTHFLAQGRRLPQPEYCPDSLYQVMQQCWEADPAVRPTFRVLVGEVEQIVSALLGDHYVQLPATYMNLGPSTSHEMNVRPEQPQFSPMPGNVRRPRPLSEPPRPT
# Chain of Proto-oncogene tyrosine-protein kinase receptor Ret (Homo sapiens), P07949 [Y791F] (P07949 whole entry Y791F): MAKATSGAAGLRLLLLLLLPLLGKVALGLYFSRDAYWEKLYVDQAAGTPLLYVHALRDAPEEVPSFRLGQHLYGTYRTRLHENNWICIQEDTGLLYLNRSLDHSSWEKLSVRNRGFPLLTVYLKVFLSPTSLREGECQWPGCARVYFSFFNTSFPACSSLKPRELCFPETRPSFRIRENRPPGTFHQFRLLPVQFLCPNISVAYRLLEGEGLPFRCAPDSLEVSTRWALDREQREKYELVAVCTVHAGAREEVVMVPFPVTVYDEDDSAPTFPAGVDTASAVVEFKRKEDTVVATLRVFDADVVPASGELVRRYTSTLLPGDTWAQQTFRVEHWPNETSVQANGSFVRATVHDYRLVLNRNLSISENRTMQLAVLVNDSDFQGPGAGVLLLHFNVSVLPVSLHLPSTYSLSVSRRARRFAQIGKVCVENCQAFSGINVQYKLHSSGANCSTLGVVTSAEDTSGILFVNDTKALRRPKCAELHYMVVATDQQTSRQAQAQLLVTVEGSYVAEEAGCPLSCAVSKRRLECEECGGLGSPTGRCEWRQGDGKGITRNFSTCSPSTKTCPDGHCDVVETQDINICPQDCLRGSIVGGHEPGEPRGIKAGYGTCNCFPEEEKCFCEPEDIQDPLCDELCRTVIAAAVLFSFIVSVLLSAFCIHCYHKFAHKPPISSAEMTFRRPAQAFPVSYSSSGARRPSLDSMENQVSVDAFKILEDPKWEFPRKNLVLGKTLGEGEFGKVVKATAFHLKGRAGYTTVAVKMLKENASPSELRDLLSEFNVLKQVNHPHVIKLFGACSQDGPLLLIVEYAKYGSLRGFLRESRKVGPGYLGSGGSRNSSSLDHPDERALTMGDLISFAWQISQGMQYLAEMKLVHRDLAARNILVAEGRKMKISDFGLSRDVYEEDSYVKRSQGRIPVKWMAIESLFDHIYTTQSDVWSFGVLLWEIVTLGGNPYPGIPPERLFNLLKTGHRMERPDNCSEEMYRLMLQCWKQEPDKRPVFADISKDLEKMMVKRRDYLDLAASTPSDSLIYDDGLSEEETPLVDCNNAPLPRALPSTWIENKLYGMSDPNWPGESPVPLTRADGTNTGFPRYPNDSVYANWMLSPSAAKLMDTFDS
SMILES,inhibition [1],inhibition [2],inhibition [3],inhibition [4],inhibition [5],inhibition [6],inhibition [7],inhibition [8],inhibition [9],inhibition [10],inhibition [11],inhibition [12],inhibition [13],inhibition [14],inhibition [15],inhibition [16],inhibition [17],inhibition [18],inhibition [19],inhibition [20]
CNC(=O)c1cncc(/C=C/c2ccccc2Cl)c1,22.8%,2.22%,7.21%,-2.16%,2.7%,10.1%,7.14%,1.76%,3.3%,7.26%,0.31%,2.56%,10.2%,-0.85%,4.09%,2.57%,27.7%,0.2%,5.7%,-5.21%
COC(=O)c1sc(-n2cnc3cc(OC)c(OC)cc32)cc1OCc1ccccc1C(F)(F)F,52.3%,0.58%,1.46%,6.32%,12.3%,1.51%,24.7%,-2.13%,-3.45%,-5.15%,1.09%,3.18%,6.98%,4.13%,14.3%,8.49%,4.49%,0.92%,5.56%,3.76%
COc1ccc(-c2cc3c(N)ncnc3o2)cc1,4.56%,-4.17%,-1.06%,2.19%,4.11%,-1.14%,7.59%,1.52%,3.06%,0.62%,-0.57%,-1.03%,3.07%,2.49%,2.73%,-0.85%,6.1%,-0.17%,1.96%,-0.83%
NS(=O)(=O)c1ccc(Nc2ncc(-c3ccccc3)o2)cc1,7.3%,4%,6.45%,3.2%,13.1%,1.97%,18.3%,-0.76%,0.22%,3.95%,-1.05%,4.68%,7.4%,2.1%,2.98%,4.37%,18.5%,1.26%,3.09%,5.28%
Fc1ccc(-c2cc(-c3c[nH]nc3-c3ccccn3)ccn2)cc1,13.8%,4.71%,8.86%,6.8%,8.14%,0.27%,9%,-0.96%,-1.26%,0.3%,-0.94%,3.71%,3.67%,2.32%,2.49%,3.71%,17.8%,2.51%,1.26%,2.16%
c1ccc(-c2nc3n(c2-c2ccc4c(c2)OCO4)CCC3)nc1,1.82%,0.69%,1.59%,4.52%,4.91%,-7.85%,2.73%,-0.53%,-1.55%,-1.33%,2.09%,1.69%,0.69%,-0.12%,1.12%,0.76%,0.08%,0.05%,0.93%,1.9%
CNC(=O)c1cc(-c2ccc(F)cc2)cc(-c2ccc(S(=O)(=O)N3CCCC3)cc2)c1N,2.82%,1.89%,4.58%,4.64%,6.55%,5.46%,6.17%,2.11%,-2.91%,-0.29%,0.73%,2.93%,3.29%,2.3%,2.3%,2.65%,2.41%,0.47%,1.54%,1.97%
Fc1ccc(-c2nn3ncccc3c2-c2ccnc(Nc3ccc4c(c3)OCCO4)n2)cc1,65.8%,-2.95%,4.64%,4.11%,10.9%,40.2%,83.9%,-0.06%,9.83%,-5.37%,-3.1%,11.3%,45.3%,6.26%,23.4%,8.48%,30.4%,1.35%,13%,2.82%
COc1cc2ncn(-c3cc(OCc4ccccc4C(F)(F)F)c(C(=O)N(C)C)s3)c2cc1OC,23.4%,1.82%,-1.06%,1.8%,2.67%,0.91%,3.6%,1.16%,1.35%,4.44%,1.81%,0.84%,2.14%,1.94%,3.94%,8.67%,48.7%,0.68%,7.7%,1.49%
COc1cc(N2CCN(C(C)C)CC2)ccc1Nc1nc(Nc2ccc(F)cc2C(N)=O)c2cc[nH]c2n1,16.6%,0.61%,-0.44%,51.8%,81.8%,6.34%,10.4%,1.36%,7.98%,0.19%,35.9%,6.32%,3.59%,4.35%,3.7%,34.7%,74.1%,10.8%,61.7%,-1.19%
[O-][S+]1CCN(Cc2ccc(-c3ccc4ncnc(Nc5ccc(OCc6cccc(F)c6)c(Cl)c5)c4c3)o2)CC1,9.63%,3.82%,6.8%,4.15%,2.36%,8.56%,10.2%,0.4%,-1.62%,2.13%,0.31%,2.12%,4.55%,3.66%,5.42%,2.94%,11.7%,1.61%,1.32%,3.52%
Fc1ccc(-c2nn3ccccc3c2-c2ccncc2)cc1,7.11%,3.62%,3.94%,1.35%,3.41%,-0.8%,5%,-1.74%,0.28%,2.26%,0.32%,1.22%,2.64%,3.2%,4.76%,-0.64%,0.91%,0.16%,0.87%,2.3%
CN1CCC(n2cnc(-c3ccc(F)cc3)c2-c2ccnc(N)n2)CC1,27.5%,5.16%,-2.05%,2.9%,15.1%,1.96%,10.6%,1.38%,0.46%,2.67%,-1.2%,3.52%,5.01%,3.13%,2.56%,1.5%,8.96%,0.57%,1.23%,0.03%
CS(=O)(=O)CCNCc1ccc(-c2ccc3ncnc(Nc4ccc(OCc5ccccc5)c(C(F)(F)F)c4)c3c2)o1,6.81%,-2.49%,-4.8%,3.04%,6.52%,6.38%,7.74%,-2.3%,-1.62%,-2.88%,-5.62%,0.36%,3.4%,0.1%,4.31%,1.84%,9.92%,0.97%,1.65%,2%
